LYPLA1 counter: blocks human lysophospholipase 1, a PME1 counter-screen | O75608 | recombinant LYPLA1, FP-Rh probe fluorescence polarization | inhibition, % at 5.9 µM | 320,000 tested, 0.16% active;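 active means inhibition above the mean of all tested compounds plus 3 SD, set per campaign, cut at about 14% in these data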;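 further: inhibitors block serine hydrolase probe labeling of LYPLA1 so polarization falls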
PREPL inh: inhibitors of human prolyl oligopeptidase-like enzyme PREPL | Q4J6C6 | recombinant PREPL, fluorescence polarization activity-based probe | inhibition, % at 5.96 µM | 320,000 tested, 0.68% active | AID 2751; in the data active means inhibition above about 43%
PME-1 primary: blocks human protein phosphatase methylesterase 1; Q9Y570; 320,000 tested, 0.53% active; inhibition, % at 5.9 µM; recombinant PME-1, FP-Rh probe fluorescence polarization; AID 2130;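 active means inhibition above the campaign mean of all compounds plus 3 SD, cut at about 26% in these data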;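 further: competitive labeling of PME-1 active site by serine hydrolase directed probe; inhibitors block probe labeling so polarization falls and inhibition rises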
Target sequence (Q9Y570 whole entry, looked up): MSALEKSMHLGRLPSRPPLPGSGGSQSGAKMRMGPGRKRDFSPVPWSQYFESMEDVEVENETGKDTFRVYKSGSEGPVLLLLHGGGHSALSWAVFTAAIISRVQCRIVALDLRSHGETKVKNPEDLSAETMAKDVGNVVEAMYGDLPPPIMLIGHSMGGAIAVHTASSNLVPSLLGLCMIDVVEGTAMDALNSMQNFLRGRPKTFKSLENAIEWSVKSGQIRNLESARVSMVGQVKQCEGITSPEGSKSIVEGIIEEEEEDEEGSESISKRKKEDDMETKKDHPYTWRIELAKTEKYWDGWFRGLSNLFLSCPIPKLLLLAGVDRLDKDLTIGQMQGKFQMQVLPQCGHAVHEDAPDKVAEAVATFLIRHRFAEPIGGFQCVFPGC
LYPLA2 counter: blocks human lysophospholipase 2, a PME1 counter-screen; recombinant LYPLA2, FP-Rh probe fluorescence polarization; inhibition, % at 5.9 µM; 320,000 tested, 0.38% active;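 active means inhibition above the screen-wide mean plus 3 SD, limit set per campaign, cut at about 26% in these data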
GSTO1 inh: blocks human GSTO1 in RBBP9 counter-screen; 300,000 tested, 1.1% active; inhibition, % at 5.96 µM; recombinant GSTO1, activity-based probe fluorescence polarization;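 active means inhibition above the campaign mean inhibition plus 3 SD, cut at about 35% in these data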
Fam108B inh: Fam108B inhibition, counter-screen for RBBP9 inhibitors; recombinant Fam108B, FP-Rh probe fluorescence polarization; inhibition, % at 9.51 µM; 300,000 tested, 0.33% active; AID 1947;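 active means inhibition above the screen mean inhibition plus 3 SD, computed separately per campaign, cut at about 18% in these data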;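 further: inhibitors lower polarization as less probe binds the enzyme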
Numbers stand for hits; – = inactive; · = not tested or not shown. Most compounds without a hit are left out; they make up all but 2% or so of the library.

SMILES | LYPLA1 counter | PREPL inh | PME-1 primary | LYPLA2 counter | GSTO1 inh | Fam108B inh
CCOC(=O)[C@@H]1[C@H]2COc3ccccc3[C@H]2N2C(=O)N(c3ccc(OC)cc3)C(=O)[C@]12C | – | – | – | – | – | –
Cc1ccc(NC(=O)Cn2cnc3sc(C(=O)NCc4ccco4)c(C)c3c2=O)cc1Cl | – | – | – | – | – | –
Cc1ccc2c(c1)[nH]c1c(N3CCN(Cc4ccccc4)CC3)ncnc12 | – | 55 | – | – | – | –
C#Cc1ccc([C@@H]2C=C(C(=O)N3CCN(Cc4ccc5c(c4)OCO5)CC3)O[C@H](OCCCCO)C2)cc1 | – | 44.9 | – | – | – | –
CCOc1cc(C)c(S(=O)(=O)NC2CC(C)(C)NC(C)(C)C2)cc1C | – | – | – | – | 37 | –
CCOC(=O)c1c(C2CC2)csc1NC(=O)COC(=O)CCS(=O)(=O)c1ccc(C)cc1 | – | – | – | – | 37.4 | –
O=C(COc1ccc2ccc(=O)oc2c1)Nc1cc([N+](=O)[O-])ccc1F | – | – | – | – | – | –
CC(=O)N1CCc2cc(S(=O)(=O)NCCC(=O)NCCc3ccc(Cl)cc3)ccc21 | – | – | – | – | – | –
CC[C@@]1(C(=O)OC)N[C@H](CN(C)S(=O)(=O)c2ccc(C(F)(F)F)cc2)[C@@H]2C(=O)N(C)C(=O)[C@@H]21 | · | – | · | · | · | ·
O=c1cc(/N=C/c2coc3c(ccc4ccccc43)c2=O)[nH]c(=S)[nH]1 | – | – | – | – | 42 | –
COc1ccc(OC)c(S(=O)(=O)Oc2ccc(N)c3ccccc23)c1 | – | – | – | – | 35 | –
S=c1[nH]nc(-c2cc(-c3ccccc3)n[nH]2)n1/N=C/C=C/c1ccccc1 | – | – | – | – | – | –
C#CCOCCOCCOCCNc1nc(N2CCN(C(=O)[C@H](Cc3cc4ccccc4[nH]3)n3cc(C(N)CC(C)C)nn3)CC2)nc(N2CCN(C(=O)[C@H](CCC(=O)O)n3cc(C(N)[C@H](C)CC)nn3)CC2)n1 (some centres undefined) | – | – | – | – | – | –
CCOc1ccc(S(=O)(=O)N(C(=O)c2ccco2)c2cc3sc(=O)oc3c3ccccc23)cc1 | – | – | – | – | 37.2 | –
CC(=O)NC(NC(C)=O)c1ccc(N(C)C)cc1 | – | – | – | – | – | –
Cc1nn(-c2ccccc2)c2c1C(c1ccccc1)C(C#N)=C(N)O2 (centres undefined) | – | – | – | – | 37 | –
O=C(Nc1ccc2[nH]c3c(c2c1)CCCC3)c1ccco1 | – | – | – | – | 35 | –
Cc1cc(N=Nc2ccc(C)c(N=Nc3cc(C)c(N)cc3N)c2)c(N)cc1N | – | 69.9 | – | – | – | –
COc1cccc(-c2nnc(Nc3nc4c(F)cccc4s3)o2)c1 | – | – | 43.8 | – | – | –
COc1ccccc1-c1nnc(Nc2nc3c(OC)cccc3s2)o1 | – | – | 31.1 | – | – | –
O=c1c2c3c(sc2nc(NCCO)n1Cc1ccco1)CCCCC3 | – | – | – | – | – | –
Cc1ccc(C(=O)N/C(=C\c2cn(C)c3ccccc23)C(=O)NCCCN2CCOCC2)cc1 | – | – | – | – | – | –
COC(=O)N1C(=O)[C@](c2ccccc2)(C(C)C)N1C(=O)OC | – | – | 35 | – | – | –
CC(C)(C)c1ccc(NC(=O)C2=CC=CN3CCS(=O)(=O)N=C23)cc1 | – | – | 55 | – | · | ·
COc1ccc(OCC(=O)Nc2ccc(NC(=O)c3cccs3)c(OC)c2)cc1 | – | – | – | – | – | –
COc1ccc2[nH]c(=O)c(-c3noc(-c4ccccc4)n3)cc2c1 | – | – | 49 | – | – | –
C=CCn1c(C)cc(-c2csc(N)n2)c1C | – | 49.2 | – | – | – | –
CC(C)On1c(SCC(=O)N(C)C)nc2ccccc2c1=O | – | – | – | – | – | –
CCN1CCN(C2=C(NS(=O)(=O)c3ccc(C)cc3)C(=O)c3ccccc3C2=O)CC1 | – | – | – | – | – | –
COc1ccc(OC)c(C2C(C#N)=C(N)Oc3c2c(C)nn3-c2ccc(C)cc2)c1 (centres undefined) | – | – | – | – | 35 | –

Source: PubChem BioAssay
